Among the data in PubChem BioAssay (NCI) are growth values, retold here.

Holding throughout (test): NCI-60 one-dose screen, 48 h (100 = growth as untreated, 0 = no growth, -100 = all killed)
One assay deals with NCI-H23 lung. The note with it: 10 µM unless noted.
The next assay has as its system NCI-H226 lung. The following applies: 10 µM unless noted.
Another assay has as its system NCI-H322M lung. The note with it: 10 µM unless noted.
The test system of the next assay is HOP-62 NSCLC. The following applies: 10 µM unless noted.
A further assay has as its system NCI-H460 lung. The following applies: 10 µM unless noted.
The subject of the next assay is HOP-92 NSCLC. The note with it: 10 µM unless noted.
A further assay relates to NCI-H522 lung. The following applies: 10 µM unless noted.
A further assay concerns A549/ATCC NSCLC. The note with it: 10 µM unless noted.
Another assay concerns 786-0 renal. The note with it: 10 µM unless noted.
For the next assay, the system named is COLO 205 colon. The following applies: 10 µM unless noted.
For another assay, the system named is DU-145 prostate. The following applies: 10 µM unless noted.
Another assay concerns K-562 leukemia. The following applies: 10 µM unless noted.
A further assay deals with MALME-3M melanoma. The following applies: 10 µM unless noted.
For a further assay, the system named is MDA-MB-231 breast. The following applies: 10 µM unless noted.
Another assay concerns SF-268 CNS. The note with it: 10 µM unless noted.
Another assay has as its system SF-295 CNS. The following applies: 10 µM unless noted.
In another assay the test system is SF-539 CNS. The following applies: 10 µM unless noted.
In a further assay the test system is UACC-257 melanoma. The note with it: 10 µM.
A further assay concerns M14 melanoma. The note with it: 10 µM unless noted.
In another assay the test system is RXF 393 renal. The following applies: 10 µM unless noted.

The panel holds about 83,000 compounds, 20% with a hit somewhere; the sample as a whole holds those more often.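 The test compound was applied at a single concentration to cells in 96-well plates for 48 hours, and percent growth was recorded.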 Unmarked numbers belong to inactive results. The source made the active and inactive calls. How the source made its calls: active means growth percent below 10; inactive means the rest.

Consider `O=c1[nH]c(-c2cn(-c3ccc(Cl)cc3)nn2)nc2ccccc12`, for which the growth in the assay with NCI-H23 lung is 77.6%; in the assay with NCI-H226 lung it was 65.5%; in the assay with NCI-H322M lung, 52.4%; with HOP-62 NSCLC it was 52.5%; in the assay with NCI-H460 lung, 74.7%; in the assay with HOP-92 NSCLC it was 62.9%. For the same molecule, the growth in the assay on NCI-H522 lung was 67.8%; in the assay on A549/ATCC NSCLC, 61.2%; in the assay with 786-0 renal, 31.9%; in the assay on COLO 205 colon it was 99.2%; in the assay with DU-145 prostate it was 94.6%; with K-562 leukemia, 96.6%. For the same molecule, the growth in the assay on MALME-3M melanoma was 59%; in the assay on MDA-MB-231 breast, 74.9%; in the assay with SF-268 CNS it was 77.9%; with SF-295 CNS it was 83.6%; in the assay on SF-539 CNS, 48.2%; in the assay with UACC-257 melanoma it was 77.9%. In addition, the growth in the assay on M14 melanoma was 91.4%.
Turning to `Cc1cc(Nc2nc(C(=O)Nc3ccccc3)nc3ccccc23)n[nH]1`, the growth with NCI-H23 lung was 77.5%; with NCI-H226 lung, 67.1%; in the assay with NCI-H322M lung, 56.5%; with HOP-62 NSCLC, 60%; in the assay with NCI-H460 lung, 37.6%; with HOP-92 NSCLC it was 51.2%. In addition, the growth in the assay with NCI-H522 lung was 59%; in the assay with A549/ATCC NSCLC, 62.4%; in the assay on 786-0 renal it was 56.2%; in the assay with COLO 205 colon, 76%; in the assay on DU-145 prostate, 66.2%; with K-562 leukemia, 48.7%. The growth in the assay with MALME-3M melanoma is 61.5%; with MDA-MB-231 breast, 85.4%; in the assay on SF-268 CNS, 71%; in the assay with SF-295 CNS, 53.9%; with SF-539 CNS, 78.7%; in the assay on UACC-257 melanoma it was 83%. The growth in the assay with M14 melanoma is 50.9%.
Take `COc1cccc(-n2cc(-c3nc(Cl)c4ccccc4n3)nn2)c1`: the growth was 100% in the assay on NCI-H23 lung; 111% in the assay on NCI-H226 lung; 102% in the assay with NCI-H322M lung; 125% in the assay with HOP-62 NSCLC; 107% in the assay with NCI-H460 lung; 101% in the assay with HOP-92 NSCLC. Also, the growth in the assay with NCI-H522 lung was 83.2%; with A549/ATCC NSCLC it was 92.7%; in the assay with 786-0 renal it was 97.8%; with COLO 205 colon, 98.8%; with DU-145 prostate it was 107%; with K-562 leukemia it was 97.9%. The growth in the assay on MALME-3M melanoma is 104%; with MDA-MB-231 breast, 107%; in the assay on SF-268 CNS, 105%; in the assay on SF-295 CNS, 93.2%; with SF-539 CNS, 108%; in the assay on UACC-257 melanoma, 110%. The growth with M14 melanoma is 106%.
Regarding `COc1cc(CCn2nnc3c(NCCCCO)ncnc32)cc(OC)c1`, the growth with NCI-H23 lung is 94.5%; in the assay with NCI-H226 lung it was 99.3%; with NCI-H322M lung, 99.3%; in the assay on HOP-62 NSCLC, 113%; in the assay with NCI-H460 lung, 105%; in the assay with HOP-92 NSCLC it was 83.8%. Also, the growth was 111% in the assay on NCI-H522 lung; 101% with A549/ATCC NSCLC; 105% with 786-0 renal; 109% in the assay on COLO 205 colon; 104% with DU-145 prostate; 116% with K-562 leukemia. Also, the growth was 111% with MALME-3M melanoma; 120% with MDA-MB-231 breast; 105% in the assay with SF-268 CNS; 105% in the assay on SF-295 CNS; 111% with SF-539 CNS; 103% with UACC-257 melanoma. In the assay with M14 melanoma, the growth was 90.3%.
Consider `COc1cc(OC)cc(-c2n[nH]nc2-c2ccc3c(c2)OCO3)c1`, for which the growth is 30.1% with NCI-H23 lung; 92.1% in the assay with NCI-H226 lung; 55.5% in the assay on NCI-H322M lung; 30.3% with HOP-62 NSCLC; 12% in the assay with NCI-H460 lung; 57% in the assay with HOP-92 NSCLC. The growth with NCI-H522 lung was -41.5% (active); with A549/ATCC NSCLC, 28.9%; in the assay with 786-0 renal it was 40%; in the assay on COLO 205 colon, -61.2% (active); in the assay on DU-145 prostate, 25.1%; with K-562 leukemia, 16.7%. Moreover, the growth with MALME-3M melanoma was 67.7%; in the assay with MDA-MB-231 breast, 18.9%; in the assay with SF-268 CNS, 52%; in the assay on SF-295 CNS, 1.21% (active); in the assay on SF-539 CNS, -31% (active); in the assay on UACC-257 melanoma it was 71.4%. In addition, in the assay on M14 melanoma, the growth was 14.5%.
In the case of `NC(=O)c1cccc(N2Cc3ccccc3OC3=C2C(=O)c2c(O)ccc(O)c2C3=O)c1`, the growth in the assay with NCI-H23 lung is 6.02% (active); with NCI-H226 lung it was 0.769% (active); in the assay with NCI-H322M lung it was 25.5%; with HOP-62 NSCLC, -42% (active); in the assay with NCI-H460 lung, -27.5% (active); with HOP-92 NSCLC it was -91.8% (active). The growth with NCI-H522 lung was -73.4% (active); in the assay with A549/ATCC NSCLC, 24.7%; in the assay with 786-0 renal, -80.5% (active); in the assay on COLO 205 colon it was -82.8% (active); in the assay on DU-145 prostate, -96.4% (active); with K-562 leukemia it was -19.8% (active). The growth in the assay with MALME-3M melanoma is -82% (active); with MDA-MB-231 breast, -81.9% (active); in the assay with RXF 393 renal, -73.1% (active); in the assay on SF-268 CNS, -11.4% (active); in the assay with SF-295 CNS, 45.4%; in the assay with SF-539 CNS, -49.3% (active). In addition, in the assay with M14 melanoma, the growth was -81% (active).
With `COc1ccc(-c2nnc(COc3ccc(NC(=O)Nc4ccc(Cl)c(C(F)(F)F)c4)cc3F)o2)cc1`, the growth in the assay with NCI-H23 lung was -20.2% (active); in the assay on NCI-H226 lung, 33.5%; with NCI-H322M lung, 33%; in the assay with HOP-62 NSCLC, 36.4%; with NCI-H460 lung, -25.4% (active); in the assay on HOP-92 NSCLC it was -13.4% (active). Besides, the growth in the assay with NCI-H522 lung is -54.6% (active); with A549/ATCC NSCLC it was 11.1%; in the assay with 786-0 renal, 24.7%; in the assay on COLO 205 colon it was -7.23% (active); in the assay with DU-145 prostate, 13.2%; in the assay with K-562 leukemia it was 16.9%. The growth in the assay with MALME-3M melanoma is -1.11% (active); with MDA-MB-231 breast, -8.46% (active); in the assay on SF-268 CNS it was 20.5%; in the assay with SF-295 CNS it was -3.88% (active); in the assay with SF-539 CNS, 0.516% (active); in the assay with UACC-257 melanoma, 30.3%. The growth with M14 melanoma was 9.03% (active).
With `COc1ccc(C2CC(c3cccs3)=NN2c2ccc(S(=O)(=O)NC(=O)NCc3cccc(OC)c3)cc2)cc1` (configuration not stated), the growth with NCI-H23 lung was 97.6%; with NCI-H226 lung, 110%; in the assay on NCI-H322M lung, 102%; with HOP-62 NSCLC, 81%; in the assay with NCI-H460 lung, 109%; with HOP-92 NSCLC it was 87.1%. Moreover, the growth with NCI-H522 lung is 87.3%; in the assay on A549/ATCC NSCLC it was 5.45% (active); in the assay with 786-0 renal it was 101%; with COLO 205 colon, -63.5% (active); with DU-145 prostate, 106%; in the assay with K-562 leukemia, 111%. The growth was 31.2% with MALME-3M melanoma; 113% with MDA-MB-231 breast; 97.9% in the assay on SF-268 CNS; 105% with SF-295 CNS; 104% in the assay on SF-539 CNS; 30% in the assay with UACC-257 melanoma. In addition, the growth with M14 melanoma is 52.1%.
